# Records with an inconclusive call do not appear. A call without a number means that no potency is given here. Calls of active or inactive are those of the source. Unless noted, calls come from the whole dose curve; as a rule, active = well fitted curve in the direction sought with a large enough effect; inconclusive = small, poorly fitted or top-dose-only effect, or another doubt; inactive = no such curve, though single readings can be large; an effect the other way counts as inactive or inconclusive.
# Experiments:
# [1] = BET inhibitor-based combinations targeting novel dependencies in MECOM-rearranged (r) AML: MV-4-11 cell line (AID 2202233); note: potency is the fitted concentration of half-maximal effect; nearly all actives have a fitted effect of over 45% in size
# Outline: (§1)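 Using pin-tool transfer, drugs were added in 11 doses to cells (500/well), incubated 48 hr, and assessed with CellTiter-Glo. Z-AUC is a mean-centring transformation applied separately to each screened line.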
# [2] = BET inhibitor-based combinations targeting novel dependencies in MECOM-rearranged (r) AML: HNT-34 cell line (AID 2202234); note: potency is the fitted concentration of half-maximal effect; nearly all actives have a fitted effect of over 35% in size
# Outline: as §1
# [3] = BET inhibitor-based combinations targeting novel dependencies in MECOM-rearranged (r) AML: UCSD-AML1 cell line (AID 2202235); note: nearly all actives have a fitted effect of over 40% in size; note: potency is the fitted concentration of half-maximal effect
# Outline: as §1
# [4] = BET inhibitor-based combinations targeting novel dependencies in MECOM-rearranged (r) AML: AML-191 cell line (AID 2202236; note: nearly all actives have a fitted effect of over 35% in size)
# Outline: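 Viability of cells (500 per well) is scored by luminescent CellTiter-Glo at 48 hr post-dosing. Eleven-point titrations are normalized to DMSO and empty controls and reduced to AUC values.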
# [5] = molecular target: Aldehyde dehydrogenase, mitochondrial (Homo sapiens) (UniProt P05091); experiment: qHTS for Inhibitors of the Aldehyde Dehydrogenase Family (ALDH2) Validation screens (AID 2061302; active = well fitted inhibition curve with a large enough effect; title and protocol of this record describe different tests)
# [6] = molecular target: Retinaldehyde dehydrogenase 3 (Homo sapiens) (UniProt P47895); experiment: qHTS for Inhibitors of the Aldehyde Dehydrogenase Family (ALDH1A3) Validation screen (AID 2061312); note: nearly all actives have a fitted effect of over 45% in size
structure (smiles),measurement,setting,value
CC(C)c1c(C(=O)Nc2ccccc2)c(-c2ccccc2)c(-c2ccc(F)cc2)n1CC[C@@H](O)C[C@@H](O)CC(=O)O,Potency,[1],5.74 µM (active)
same,Potency,[2],10.2 µM (active)
same,Potency,[3],7.23 µM (active)
Cc1ccc(-c2cc(C(F)(F)F)nn2-c2ccc(S(N)(=O)=O)cc2)cc1,Potency,[3],inactive
O=C1CCc2cc(OCCCCc3nnnn3C3CCCCC3)ccc2N1,Potency,[4],inactive
Cc1cn([C@H]2C=C[C@@H](CO)O2)c(=O)[nH]c1=O,Potency,[5],inactive
same,Potency,[6],inactive
NC(N)=[N+]1CCc2ccccc2C1,Potency,[5],inactive
same,Potency,[6],inactive

# Source: PubChem BioAssay (NCATS)
